# In publication PMC7862700, “An all-to-all approach to the identification of sequence-specific readers for epigenetic DNA modifications on cytosine”:
# Key:
# Experiment in all cases: DAPPL (digital affinity profiling via proximity ligation, sequencing); 10 mM Tris-HCl pH 7.5, 50 mM NaCl, 1 mM DTT, 4% glycerol, room temperature, 30 min; GST-TFs on glutathione beads, 16-mer random dsDNA library, 0.1% formaldehyde crosslink after washing; high values mean tight binding
# Conditions in all cases: protein: recombinant; tags: N-terminal GST; dsDNA, one strand shown
# FLI1 = biological target: T1, FLI1 (Homo sapiens, UniProt Q01543 1-452)
# T1 sequence: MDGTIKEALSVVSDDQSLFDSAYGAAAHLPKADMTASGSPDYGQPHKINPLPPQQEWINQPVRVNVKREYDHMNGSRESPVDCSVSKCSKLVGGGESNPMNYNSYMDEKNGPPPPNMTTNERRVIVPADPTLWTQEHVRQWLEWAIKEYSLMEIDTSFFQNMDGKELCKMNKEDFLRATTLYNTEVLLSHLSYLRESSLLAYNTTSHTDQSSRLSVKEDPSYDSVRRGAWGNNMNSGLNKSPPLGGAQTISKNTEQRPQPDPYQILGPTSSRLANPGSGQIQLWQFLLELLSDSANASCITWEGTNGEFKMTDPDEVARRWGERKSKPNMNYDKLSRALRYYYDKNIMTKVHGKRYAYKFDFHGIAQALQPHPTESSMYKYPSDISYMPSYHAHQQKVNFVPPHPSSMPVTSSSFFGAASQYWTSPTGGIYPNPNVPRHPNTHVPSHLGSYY
# In short: (§1)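 Human transcription factors fused to GST were expressed in yeast, captured on glutathione beads, given DNA barcodes and pooled with a GST-only negative control. Pools were incubated with 200 nmole of a 16-mer random double-stranded DNA library in Tris/NaCl/DTT/glycerol buffer at room temperature for 30 min. They were then washed, crosslinked with 0.1% formaldehyde, proximity-ligated (BsaI/T4 ligase, 1 h, 37 °C), PCR-amplified and sequenced on an Illumina NextSeq500. Binding signal is each 6-mer's read frequency for a factor divided by its frequency for the GST control.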
# ELK1 = biological target: T2, ELK1 (Homo sapiens, UniProt P19419 1-428)
# T2 sequence: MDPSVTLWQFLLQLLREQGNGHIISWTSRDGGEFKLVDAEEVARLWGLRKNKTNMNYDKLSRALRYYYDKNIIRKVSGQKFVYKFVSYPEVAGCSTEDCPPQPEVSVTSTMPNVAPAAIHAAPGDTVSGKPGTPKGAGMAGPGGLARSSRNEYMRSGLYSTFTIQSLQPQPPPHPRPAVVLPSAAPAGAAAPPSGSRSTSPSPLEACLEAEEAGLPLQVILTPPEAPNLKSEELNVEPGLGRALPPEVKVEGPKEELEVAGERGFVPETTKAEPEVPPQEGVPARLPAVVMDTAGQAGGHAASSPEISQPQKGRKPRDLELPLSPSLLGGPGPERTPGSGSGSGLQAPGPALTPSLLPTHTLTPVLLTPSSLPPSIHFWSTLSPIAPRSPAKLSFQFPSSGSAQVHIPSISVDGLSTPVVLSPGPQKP
# In short: as §1
# GABPA = biological target: T3, GABPA (Homo sapiens, UniProt Q06546 1-454)
# T3 sequence: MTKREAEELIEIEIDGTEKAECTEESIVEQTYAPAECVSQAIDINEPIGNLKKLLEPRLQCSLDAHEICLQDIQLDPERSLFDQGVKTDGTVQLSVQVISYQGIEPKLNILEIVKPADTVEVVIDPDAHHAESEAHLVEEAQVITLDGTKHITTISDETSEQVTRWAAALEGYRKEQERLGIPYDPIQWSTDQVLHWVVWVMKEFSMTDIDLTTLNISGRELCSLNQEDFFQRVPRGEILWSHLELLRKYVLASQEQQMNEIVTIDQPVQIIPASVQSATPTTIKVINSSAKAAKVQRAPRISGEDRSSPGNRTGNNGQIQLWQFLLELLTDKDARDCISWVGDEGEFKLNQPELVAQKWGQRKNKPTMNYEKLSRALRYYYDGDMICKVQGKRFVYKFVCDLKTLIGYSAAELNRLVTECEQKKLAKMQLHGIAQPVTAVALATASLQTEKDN
# In short: as §1
# ERG = biological target: T4, ERG (Homo sapiens, UniProt P11308 1-479)
# T4 sequence: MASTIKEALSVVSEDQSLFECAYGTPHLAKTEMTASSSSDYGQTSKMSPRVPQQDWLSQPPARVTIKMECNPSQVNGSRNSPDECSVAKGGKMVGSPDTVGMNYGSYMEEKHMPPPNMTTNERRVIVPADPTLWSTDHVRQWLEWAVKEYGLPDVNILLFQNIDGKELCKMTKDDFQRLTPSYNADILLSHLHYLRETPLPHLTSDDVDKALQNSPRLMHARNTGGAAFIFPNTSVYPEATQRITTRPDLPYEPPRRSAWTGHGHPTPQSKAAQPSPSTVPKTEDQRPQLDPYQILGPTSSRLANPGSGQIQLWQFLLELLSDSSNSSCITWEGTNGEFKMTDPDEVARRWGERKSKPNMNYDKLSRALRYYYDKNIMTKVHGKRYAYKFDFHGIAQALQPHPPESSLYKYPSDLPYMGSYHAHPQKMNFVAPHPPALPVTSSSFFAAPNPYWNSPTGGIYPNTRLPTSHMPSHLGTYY
# In short: as §1
# ELF1 = ELF1 (Homo sapiens, UniProt P32519 1-619)
# In short: as §1
# EHF = biological target: T5, EHF (Homo sapiens, UniProt Q9NZC4 1-300)
# T5 sequence: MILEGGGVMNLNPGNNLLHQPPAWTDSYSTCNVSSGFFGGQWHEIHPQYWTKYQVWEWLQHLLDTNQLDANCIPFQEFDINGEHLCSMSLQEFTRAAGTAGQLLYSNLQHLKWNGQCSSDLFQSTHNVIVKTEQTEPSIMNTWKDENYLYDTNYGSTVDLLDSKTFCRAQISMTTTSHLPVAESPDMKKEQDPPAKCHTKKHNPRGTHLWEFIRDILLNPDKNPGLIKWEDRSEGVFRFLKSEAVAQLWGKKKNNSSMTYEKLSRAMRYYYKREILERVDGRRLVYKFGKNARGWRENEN
# In short: as §1
# SPI1 = SPI1 (Homo sapiens, UniProt P17947 1-270)
# In short: as §1
# SPIB = SPIB (Homo sapiens, UniProt Q01892 1-262)
# In short: as §1
# ELK3 = biological target: T6, ELK3 (Homo sapiens, UniProt P41970 1-407)
# T6 sequence: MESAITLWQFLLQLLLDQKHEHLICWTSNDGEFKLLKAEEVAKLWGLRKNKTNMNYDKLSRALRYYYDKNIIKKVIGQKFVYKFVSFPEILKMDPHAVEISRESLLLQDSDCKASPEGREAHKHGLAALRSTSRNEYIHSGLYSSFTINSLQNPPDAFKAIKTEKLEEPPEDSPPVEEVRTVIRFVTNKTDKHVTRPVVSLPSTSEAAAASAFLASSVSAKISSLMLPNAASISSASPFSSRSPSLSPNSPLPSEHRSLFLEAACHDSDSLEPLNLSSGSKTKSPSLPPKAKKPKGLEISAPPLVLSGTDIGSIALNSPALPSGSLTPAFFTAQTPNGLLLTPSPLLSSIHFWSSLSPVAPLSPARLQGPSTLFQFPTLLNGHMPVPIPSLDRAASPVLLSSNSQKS
# In short: as §1
# ELF1, sequence (P32519 whole entry): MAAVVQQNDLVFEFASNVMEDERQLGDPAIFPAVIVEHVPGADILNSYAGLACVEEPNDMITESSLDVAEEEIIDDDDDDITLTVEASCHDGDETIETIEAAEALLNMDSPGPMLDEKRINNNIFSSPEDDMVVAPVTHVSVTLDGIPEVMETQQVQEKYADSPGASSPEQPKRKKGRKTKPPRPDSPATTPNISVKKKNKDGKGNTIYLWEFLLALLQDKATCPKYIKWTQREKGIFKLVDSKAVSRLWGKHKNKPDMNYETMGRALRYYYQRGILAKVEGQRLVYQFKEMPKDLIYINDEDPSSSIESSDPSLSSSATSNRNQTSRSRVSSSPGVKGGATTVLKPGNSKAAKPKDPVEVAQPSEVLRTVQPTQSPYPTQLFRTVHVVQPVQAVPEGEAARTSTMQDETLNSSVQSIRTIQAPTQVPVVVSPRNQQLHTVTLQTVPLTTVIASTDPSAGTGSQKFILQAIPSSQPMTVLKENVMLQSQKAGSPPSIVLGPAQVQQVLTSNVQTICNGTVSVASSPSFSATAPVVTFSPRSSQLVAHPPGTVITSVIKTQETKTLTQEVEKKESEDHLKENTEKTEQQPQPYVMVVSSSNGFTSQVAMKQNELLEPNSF
# SPIB, sequence (Q01892 whole entry): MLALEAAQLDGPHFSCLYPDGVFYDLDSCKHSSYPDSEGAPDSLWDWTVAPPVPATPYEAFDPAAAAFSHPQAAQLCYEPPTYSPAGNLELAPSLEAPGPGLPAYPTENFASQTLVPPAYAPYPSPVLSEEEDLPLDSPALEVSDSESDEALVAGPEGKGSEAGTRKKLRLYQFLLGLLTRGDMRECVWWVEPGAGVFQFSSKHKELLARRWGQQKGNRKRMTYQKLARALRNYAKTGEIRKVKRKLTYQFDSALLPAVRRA
Sequence,binding signal (FLI1),binding signal (ELK1),binding signal (GABPA),binding signal (ERG),binding signal (ELF1),binding signal (EHF),binding signal (SPI1),binding signal (SPIB),binding signal (ELK3)
AACGAA,"1.07 fold enrichment (6-mer frequency, TF over GST control)","1.14 fold enrichment (6-mer frequency, TF over GST control)","1.15 fold enrichment (6-mer frequency, TF over GST control)","1.15 fold enrichment (6-mer frequency, TF over GST control)","1.18 fold enrichment (6-mer frequency, TF over GST control)","1.15 fold enrichment (6-mer frequency, TF over GST control)","1.14 fold enrichment (6-mer frequency, TF over GST control)","1.19 fold enrichment (6-mer frequency, TF over GST control)","1.13 fold enrichment (6-mer frequency, TF over GST control)"
TTGATC,"1.21 fold enrichment (6-mer frequency, TF over GST control)","1.22 fold enrichment (6-mer frequency, TF over GST control)","1.21 fold enrichment (6-mer frequency, TF over GST control)","1.19 fold enrichment (6-mer frequency, TF over GST control)","1.21 fold enrichment (6-mer frequency, TF over GST control)","1.12 fold enrichment (6-mer frequency, TF over GST control)","1.23 fold enrichment (6-mer frequency, TF over GST control)","1.3 fold enrichment (6-mer frequency, TF over GST control)","1.26 fold enrichment (6-mer frequency, TF over GST control)"
GTAATC,"1.16 fold enrichment (6-mer frequency, TF over GST control)","1.14 fold enrichment (6-mer frequency, TF over GST control)","1.32 fold enrichment (6-mer frequency, TF over GST control)","1.08 fold enrichment (6-mer frequency, TF over GST control)","1.16 fold enrichment (6-mer frequency, TF over GST control)","1.19 fold enrichment (6-mer frequency, TF over GST control)","1.13 fold enrichment (6-mer frequency, TF over GST control)","1.09 fold enrichment (6-mer frequency, TF over GST control)","1.11 fold enrichment (6-mer frequency, TF over GST control)"
GTTACT,"1.25 fold enrichment (6-mer frequency, TF over GST control)","1.28 fold enrichment (6-mer frequency, TF over GST control)","1.13 fold enrichment (6-mer frequency, TF over GST control)","1.33 fold enrichment (6-mer frequency, TF over GST control)","1.22 fold enrichment (6-mer frequency, TF over GST control)","1.37 fold enrichment (6-mer frequency, TF over GST control)","1.3 fold enrichment (6-mer frequency, TF over GST control)","1.23 fold enrichment (6-mer frequency, TF over GST control)","1.31 fold enrichment (6-mer frequency, TF over GST control)"
ATCTCA,"1.17 fold enrichment (6-mer frequency, TF over GST control)","1.18 fold enrichment (6-mer frequency, TF over GST control)","1.15 fold enrichment (6-mer frequency, TF over GST control)","1.11 fold enrichment (6-mer frequency, TF over GST control)","1.2 fold enrichment (6-mer frequency, TF over GST control)","1.25 fold enrichment (6-mer frequency, TF over GST control)","1.12 fold enrichment (6-mer frequency, TF over GST control)","1.19 fold enrichment (6-mer frequency, TF over GST control)","1.18 fold enrichment (6-mer frequency, TF over GST control)"
CACTGG,"1.15 fold enrichment (6-mer frequency, TF over GST control)","1.07 fold enrichment (6-mer frequency, TF over GST control)","1.15 fold enrichment (6-mer frequency, TF over GST control)","1.12 fold enrichment (6-mer frequency, TF over GST control)","1.17 fold enrichment (6-mer frequency, TF over GST control)","1.05 fold enrichment (6-mer frequency, TF over GST control)","1.03 fold enrichment (6-mer frequency, TF over GST control)","1.11 fold enrichment (6-mer frequency, TF over GST control)","1.02 fold enrichment (6-mer frequency, TF over GST control)"
TAGGGT,"1.04 fold enrichment (6-mer frequency, TF over GST control)","1.03 fold enrichment (6-mer frequency, TF over GST control)","1.11 fold enrichment (6-mer frequency, TF over GST control)","1.03 fold enrichment (6-mer frequency, TF over GST control)","1.16 fold enrichment (6-mer frequency, TF over GST control)","1.09 fold enrichment (6-mer frequency, TF over GST control)","1.13 fold enrichment (6-mer frequency, TF over GST control)","1.1 fold enrichment (6-mer frequency, TF over GST control)","1.04 fold enrichment (6-mer frequency, TF over GST control)"
